# Experimental data: PubChem BioAssay (NCI)
# This is part of a sample that, as a whole, favours compounds with a hit. Of some 83,000 tested, about 20% had one in any assay.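 The test compound was applied at a single concentration to cells in 96-well plates for 48 hours, and percent growth was recorded.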 Values without a mark were called inactive. Active and inactive are the calls of the source. Rule for the calls: active = growth percent below 10; inactive = the rest.
# Experiments:
# Test in all cases: NCI-60 one-dose screen, 48 h (100 = growth as untreated, 0 = no growth, -100 = all killed)
# Conditions in all cases: 10 µM
# NCI-H23 lung = tested on: NCI-H23 lung
# NCI-H226 lung = tested on: NCI-H226 lung
# NCI-H322M lung = tested on: NCI-H322M lung
# HOP-62 NSCLC = tested on: HOP-62 NSCLC
# NCI-H460 lung = tested on: NCI-H460 lung
# HOP-92 NSCLC = tested on: HOP-92 NSCLC
# NCI-H522 lung = tested on: NCI-H522 lung
# A549/ATCC NSCLC = tested on: A549/ATCC NSCLC
# 786-0 renal = tested on: 786-0 renal
# COLO 205 colon = tested on: COLO 205 colon
Structure (SMILES),growth (NCI-H23 lung),growth (NCI-H226 lung),growth (NCI-H322M lung),growth (HOP-62 NSCLC),growth (NCI-H460 lung),growth (HOP-92 NSCLC),growth (NCI-H522 lung),growth (A549/ATCC NSCLC),growth (786-0 renal),growth (COLO 205 colon)
[O-]c1c[n+](-c2ccc(Cl)cc2)no1,106%,103%,94.1%,91.3%,101%,83.8%,122%,108%,108%,103%
CCCCCCCCCCCC(=O)NCCCN(C)C,90.4%,109%,97.1%,111%,99.6%,45.5%,87.4%,91.4%,90.9%,94.4%
C#C[C@]1(O)CC[C@H]2[C@@H]3CC[C@H]4CC(F)(F)CC[C@]4(C)[C@H]3CC[C@@]21C,95.5%,90.4%,89%,67.5%,83.9%,93.8%,105%,77.2%,101%,90.9%
NS(=O)(=O)c1ccc(N2N=C(c3ccc(-c4ccccc4)cc3)CC2c2ccc(Cl)cc2)cc1 (stereo not given),85.9%,81%,87.6%,90.8%,70.1%,78.4%,75.1%,64.1%,95.9%,103%
O=C(Nc1ccc(CN2CCOCC2)cc1)c1ccc(-c2cc(Cl)ccc2Cl)o1,82.7%,72.5%,51.4%,71.4%,5.58% (active),19.2%,66.7%,57.3%,63%,-82.1% (active)
CCN1CCN(c2ccc(Nc3ncnc4c3nnn4CCc3cc(OC)cc(OC)c3)cc2)CC1,88.8%,85.8%,95.6%,99.4%,106%,89.6%,96.1%,95.5%,99.6%,89.3%
CC(C)CCN(CCCNc1c2c(nc3cc(Cl)ccc13)CCCC2)CCC(C)C,62.3%,53.8%,75%,77.9%,55.7%,12.3%,82.1%,85.4%,80.1%,32.6%
COc1cccc(C(=O)N(c2ccc(F)c(F)c2)C(C(=O)NC(C)(C)C)c2cc3c(C)cc(C)cc3nc2Cl)c1 (stereo not given),66%,65.7%,84.7%,86.6%,64.1%,47%,61.6%,52.8%,76.6%,70.2%
CC(=O)Nc1nc(C)c(C(=O)N/N=C/c2cccn2C)s1,96%,90.7%,150%,109%,109%,56.1%,86%,104%,111%,125%
c1ccc(CC(NCCNC(Cc2ccccc2)c2ccccc2)c2ccccc2)cc1 (stereo not given),25%,38%,66.2%,61.1%,-13.9% (active),-9.41% (active),-40.5% (active),36.8%,35.9%,-59.5% (active)
COc1ccc(C(C)=O)cc1N1C(=O)C2C(C1=O)C1(c3ccccc3)C(=O)C2(c2ccccc2)C(c2ccc(C)cc2)=C1c1ccc(C)cc1 (stereo not given),42.8%,32.9%,27.6%,33.4%,4.54% (active),49.6%,21.2%,6.68% (active),22.1%,23.4%
COc1ccccc1Cn1cc2c(c1-c1ccccc1)CCc1cnoc1-2,36.9%,59.9%,35.1%,34.7%,10.7%,53.1%,42.1%,46.6%,33.5%,19.6%
O=S(=O)(NC1c2ccccc2Oc2ccccc21)c1cc(Cl)ccc1Cl,97.6%,83.4%,90%,89.4%,105%,60.2%,29.5%,97.1%,84.6%,98.9%
N#Cc1ncc(-c2cc(F)ccc2F)c(NC2CCCCCC2)n1,89.9%,92.6%,73.6%,65.9%,48.5%,65.2%,68%,78%,97.6%,100%
CCOC(=O)[C@@H](Cc1ccccc1)NC(=O)c1[nH]c2ccc(Cl)cc2c(=O)c1C,99.7%,107%,97.7%,92.3%,103%,100%,71.8%,84.1%,97.4%,111%
COc1ccc2oc(=O)cc(C3c4ccc([nH]4)C(c4cc(=O)oc5ccc(OC)cc45)c4ccc([nH]4)C(c4cc(=O)oc5ccc(OC)cc45)c4ccc([nH]4)C(c4cc(=O)oc5ccc(OC)cc45)c4ccc3[nH]4)c2c1 (stereo not given),-12.4% (active),15.8%,27.9%,17.6%,6.39% (active),41.8%,-71.9% (active),41.1%,-24% (active),-76.7% (active)
CN(C)CCCN(Cc1ccccc1O)C(=S)Nc1ccc(Cl)cc1,108%,94.5%,98.1%,108%,102%,86.8%,96%,98.1%,107%,113%
Clc1ccc(-c2nc(-c3cccs3)cn3ccnc23)cc1,71.1%,72%,97.4%,57.7%,81.3%,81.5%,28%,57.4%,99.8%,71.1%
CCOC(=O)c1cc2c(n1Cc1ccccc1)-c1oncc1CC2,89.5%,84.4%,60.4%,92.5%,19.6%,75.6%,41.1%,89.1%,107%,86.2%
Cn1cnc([N+](=O)[O-])c1Sc1nnc(-c2ccccc2)c(-c2ccccc2)n1,79.5%,77.1%,102%,97.3%,113%,71.1%,85.4%,114%,85.4%,90.2%

Structure (SMILES),growth (NCI-H23 lung),growth (NCI-H226 lung),growth (NCI-H322M lung),growth (HOP-62 NSCLC),growth (NCI-H460 lung),growth (HOP-92 NSCLC),growth (NCI-H522 lung),growth (A549/ATCC NSCLC),growth (786-0 renal),growth (COLO 205 colon)
Cc1ccc(/C(CS(=O)(=O)c2ccc(C)cc2)=N\O)cc1,99.9%,93.6%,104%,111%,106%,87.4%,97%,94.6%,102%,118%
CC(C)c1[nH]nc2c(NCc3ccc(-c4ccccn4)cc3)nc(SCCN(C)C)nc12,-23.8% (active),2.16% (active),17%,-11.2% (active),8% (active),-15.9% (active),-48.3% (active),8.6% (active),11.3%,-42% (active)
CCOc1cc(Br)c(C(C)NC(=O)c2cccc(OC)c2)cc1OCC (stereo not given),79.7%,89.2%,94.3%,87.3%,78.1%,8.9% (active),83.6%,76.6%,68.1%,23.8%
Fc1ccc(-c2cc(C(Cl)Cl)no2)cc1,95.5%,87.2%,93.4%,98.2%,101%,99.4%,114%,122%,110%,115%
CCOC(=O)c1c(O)c2cc(-c3ccccc3)nc(OCC)c2c(=O)n1C,85.8%,79%,122%,93.2%,110%,51.7%,98.9%,99.4%,94%,117%
CC(CNC(Cc1ccccc1)c1ccccc1)NC(Cc1ccccc1)c1ccccc1 (stereo not given),30.3%,34.8%,77.7%,39.9%,8.03% (active),-0.172% (active),9.37% (active),46.8%,50.2%,9.3% (active)
Cc1cc(/C=C2\SC(=Nc3ccccc3)N(C3CCCC3)C2=O)c(C)n1-c1ccc(Cl)cc1,-19.8% (active),-66.6% (active),-55% (active),-69.6% (active),-57.4% (active),-74.2% (active),-66.8% (active),-27.5% (active),-85.1% (active),-94.5% (active)
CNCCCNCCCN1C(=O)c2ccc3c4c(ccc(c24)C1=O)C(=O)N(CCCNCc1ccccc1OC)C3=O,-31% (active),8.88% (active),1.15% (active),7.81% (active),-16.6% (active),-32.1% (active),-52.7% (active),1.84% (active),10.4%,-72.8% (active)
COC(=O)c1cnc2c(c1)Oc1ccccc1-c1ccnn1-2,95.8%,83.9%,105%,92.5%,104%,86.9%,80.3%,86.3%,90.6%,101%
CNC(=S)Sc1ccc([N+](=O)[O-])cc1[N+](=O)[O-],83.5%,78.9%,99.1%,83%,102%,23.6%,-57.7% (active),80.8%,93.9%,-35.1% (active)
CC(C)(C)CC(C)(C)c1ccc(O)c(Cc2ccc(Cl)cc2Cl)c1,-85.9% (active),-83.8% (active),-89.6% (active),-88.4% (active),-68.1% (active),-90.6% (active),-84.7% (active),-88.5% (active),-92.8% (active),-71.4% (active)
CCCN(CCC)CCCNC(=O)c1cc2c(-c3ccc(OC)c(OC)c3)nn(C)c2s1,11.6%,37.5%,22%,34.5%,8.52% (active),-7.72% (active),-17% (active),9.14% (active),29.5%,90.1%
CCCCCCCCCCSC(=N)N (tested in a mixture with another compound),80%,94.2%,105%,77.3%,52.5%,41.8%,53.7%,75.3%,52.4%,-59.2% (active)
O=NN(CCCl)C(=O)Nc1ccc(NC(=O)N(CCCl)N=O)cc1,107%,96.5%,112%,105%,88.7%,84.8%,114%,82.8%,61.3%,105%
COc1cc(C)c2sc3ccccc3c(=O)c2c1NCCN(C)C,76.3%,74%,90.6%,67.7%,22.2%,19.1%,80.1%,28.8%,65.9%,16.1%
COc1ccc(C(=O)/C=C/c2cc(-c3ccc(OC)c(OC)c3)n[nH]2)cc1OC,8.17% (active),58%,-13.5% (active),-33.5% (active),-42.2% (active),-59.3% (active),-89.4% (active),-12.8% (active),-64.2% (active),-60.7% (active)
OC(CNC1CCCC1)Cn1c2ccccc2c2ccccc21 (stereo not given),31%,99.5%,51%,50.1%,8.53% (active),26.2%,27.7%,11.1%,9.8% (active),-66.2% (active)
CCOc1nc(-c2ccccc2)cc2c(O)c(C(=O)N/N=C/c3ccc(OC)cc3)[nH]c(=O)c12,97.9%,109%,124%,105%,101%,74.6%,83.1%,110%,116%,87.7%
COc1cc2nc(Sc3sc(N)nc3C)n(-c3ccc(Oc4ccccc4)cc3)c(=O)c2cc1OC,90.6%,89.7%,123%,110%,99.5%,79.5%,83.7%,83.3%,80%,76%
